Experimental data: PubChem BioAssay
Where “and” joins values, the source holds several entries; their conditions need not be identical. Identical values can stand only once. Calls of active or inactive are those of the source.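 The calls were made as follows, unless noted: active = compounds whose cell count with miR-34 switched on is under 0.7 times the count with it off; inactive = the rest.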

Key:
[1] = sensitizers of A549 cells to miR-34 induction, primary screen, imaging, A549 dox-inducible miR-34, nuclei and caspase counts (AID 1347080); conditions: A549 miR-34 inducible, Hoechst nuclei count, 48 h
[2] = survival rescue of mitochondrial mutant cells in low glucose, primary screen, MELAS cybrids, Rieske KO mouse fibroblasts, CellTiter-Glo (AID 1508586;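 active = mean z-score across replicates of 1.96 or higher in either the MELAS or the Rieske mutant cell line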;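 also: z relative to plate mean and SD of compound and empty wells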)
[3] = stronger effect = lower value, cell number ratio, induced over uninduced
[4] = measured here: relative caspase fold change +Dox/-Dox
[5] = measured here: total cells with miR-34 induction, stronger effect = lower value
[6] = measured here: total cells without miR-34 induction
[7] = MELAS cybrid survival, CellTiter-Glo 48 h, stronger effect = higher value
[8] = Rieske KO mouse fibroblast survival, CellTiter-Glo 72 h
Also: test concentration not given here.

Row | Compound | fold change [1, 3] | fold change [1, 4] | cell count [1, 5] | cell count [1, 6] | z-score [2, 7] | z-score [2, 8]
1 | OC(COc1cccc2ncccc12)CN1CCN(C2c3ccccc3C3C(c4ccccc42)C3(F)F)CC1 (stereo not given) | 1.04 (inactive) | 0.683 | 5300 | 5090 | -0.428 (inactive) | 0.74
2 | CCNC(=O)c1[nH]nc(-c2cc(Cl)c(O)cc2O)c1-c1ccc(OC)cc1 | 1.1 (inactive) | 0.416 | 3020 | 2740 | 2.3 (active) | -0.612
3 | CC1(C)C=C(CN2CC(=Cc3ccc(F)cc3)C(=O)C(=Cc3ccc(F)cc3)C2)C(C)(C)N1O | 0.876 (inactive) | 0.446 | 6830 | 7800 | -0.493 (inactive) | -2.15
4 | Cc1ccc(Cl)cc1N(CC(=O)Nc1c(F)cccc1F)S(C)(=O)=O | 0.888 (inactive) | 0.518 | 8090 | 9110 | -0.403 (inactive) | 0.642
5 | CCCC(NC(=O)C(C#N)=Cc1cccc(Br)n1)c1ccccc1 (stereo not given) | 0.929 (inactive) | 0.922 | 824 | 888 | 3.82 (active) | -1.38
6 | C#C[C@]1(O)CC[C@H]2[C@@H]3CCC4=CC(=O)CC[C@@H]4[C@@H]3CC[C@@]21C | 0.857 (inactive) | 0.775 | 7940 | 9270 | -0.24 (inactive) | -0.172
7 | OCC1OC(O[C@]2(CCl)OC(CCl)C(O)C2O)C(O)C(O)C1Cl (stereo not given in full) | 0.895 (inactive) | 0.674 | 8040 | 8990 | -0.278 (inactive) | -0.16
8 | Cc1cc(Nc2nc(NC(C)c3ncc(F)cn3)ncc2Cl)n[nH]1 (stereo not given) | 1.07 (inactive) | 1.17 | 1380 | 1290 | 0.54 (inactive) | -3.57
9 | Cc1cc(NC(=O)c2cccc(NC(=O)C=CCN(C)C)c2)ccc1Nc1nccc(-c2cccnc2)n1 | 0.969 (inactive) | 0.805 | 6190 | 6390 | -0.659 (inactive) | 0.143
10 | C1=CCOCc2cc(ccc2OCCN2CCCC2)Nc2nccc(n2)-c2cccc(c2)COC1 | 0.848 (inactive) | 0.685 | 776 | 915 | 3.58 (active) | -5.03
11 | CC(=O)C1=C(O)C=C2Oc3c(C(C)=O)c(O)c(C)c(O)c3[C@]2(C)C1=O | 0.866 (inactive) | 1.11 | 5890 | 6800 | -0.25 (inactive) | 0.769
12 | CC(=O)Nc1ccc(NC(=S)NC(=O)c2ccc(C(C)(C)C)cc2)cc1 | 1 (inactive) and 1.05 (inactive) | 1.21 and 0.561 | 1820 and 1680 | 1820 and 1600 | -0.38 (inactive) | 0.0517
13 | CCCC(=O)O[C@@]1(C(=O)COC(C)=O)CC[C@H]2[C@@H]3CC(F)C4=CC(=O)C=C[C@]4(C)[C@]3(F)C(O)C[C@@]21C (stereo not given in full) | 0.767 (inactive) | 1.77 | 5160 | 6730 | -0.0529 (inactive) | -0.145
14 | CC(O)[C@@H]1C(=O)N2C(C(=O)O)=C(SC3CNC(CNS(N)(=O)=O)C3)C(C)[C@@H]12 (stereo not given in full) | 0.983 (inactive) | 0.831 | 7900 | 8030 | -0.367 (inactive) | -0.0647
15 | CC1(C)[C@@H](O)CC[C@@]2(C)[C@H]1CC[C@]1(C)[C@H]2C(=O)C=C2[C@H]3C[C@@](C)(C(=O)O)CC[C@]3(C)CC[C@]21C | 0.897 (inactive) | 0.953 | 7890 | 8800 | -0.219 (inactive) | 0.479
16 | C=C[C@@]1(C)CC(=O)[C@@]2(O)[C@@]3(C)C(O)CCC(C)(C)[C@@H]3C(O)C(OC(C)=O)[C@@]2(C)O1 (stereo not given in full) | 0.968 (inactive) | 1.19 | 8540 | 8820 | 0.411 (inactive) | -0.394
17 | CCc1cnn2c(NCc3ccc[n+]([O-])c3)cc(N3CCCCC3CCO)nc12 (stereo not given) | 1.13 (inactive) | 0.956 | 1750 | 1550 | 1.14 (inactive) | -3.25
18 | N#CC(=Cc1ccc(O)c(O)c1)C(=O)NCc1ccccc1 | 0.901 (inactive) | 1.14 | 6440 | 7150 | -0.517 (inactive) | 0.15
19 | CCCCc1nc2cc(C=CC(=O)NO)ccc2n1CCN(CC)CC | 1.12 (inactive) | 0.731 | 1070 | 951 | 0.665 (inactive) | -0.474
20 | C#CCNC1CCc2ccccc21 (stereo not given) | 1.01 (inactive) | 0.344 | 8040 | 7960 | -0.195 (inactive) | -0.00726
21 | CC[C@]1(O)C[C@H]2CN(CCc3c([nH]c4ccccc34)[C@@](C(=O)OC)(c3cc4c(cc3OC)N(C)[C@@H]3C45CCN4CC=C[C@@](CC)(C(OC(C)=O)[C@]3(O)C(=O)OC)[C@H]45)C2)C1 (stereo not given in full) | 1.18 (inactive) | 0.78 | 1480 | 1260 | 0.649 (inactive) | -0.168
22 | O=C(c1ccc(F)cc1)N1CCCC(c2nc(-c3ccc(F)cc3)no2)C1 (stereo not given) | 0.877 (inactive) | 0.718 | 8270 | 9420 | -0.287 (inactive) | -0.496
23 | CN(C)CCCCC(=O)Nc1ccc(NC(=S)NC(=O)c2ccc(C(C)(C)C)cc2)cc1 | 1.13 (inactive) and 1.1 (inactive) | 0.871 and 0.667 | 4160 and 3360 | 3670 and 3070 | 0.0334 (inactive) | -0.0265

Row | Compound | fold change [1, 3] | fold change [1, 4] | cell count [1, 5] | cell count [1, 6] | z-score [2, 7] | z-score [2, 8]
24 | C[C@]12CC[C@H]3c4ccc(O)cc4CC[C@H]3[C@@H]1CCC2O (stereo not given in full) | 0.784 (inactive) | 0.957 | 6520 | 8310 | -0.389 (inactive) | -0.286
25 | N#Cc1c(Oc2ccc(F)c(NC(=O)Cc3cccc(C(F)(F)F)c3)c2)ccc2nc(NC(=O)C3CC3)sc12 | 1.2 (inactive) | 0.284 | 2200 | 1840 | -0.453 (inactive) | 0.158
26 | CC(=O)c1cc([N+](=O)[O-])c(Sc2ccc(F)cc2F)s1 | 0.898 (inactive) | 0.374 | 8140 | 9060 | -0.42 (inactive) | 0.533
27 | CC1(C)CCC(c2ccc(Cl)cc2)=C(CN2CCN(c3ccc(C(=O)NS(=O)(=O)c4ccc(NC(CCN5CCOCC5)CSc5ccccc5)c(S(=O)(=O)C(F)(F)F)c4)cc3)CC2)C1 (stereo not given) | 1.03 (inactive) | 0.848 | 4260 | 4140 | 0.179 (inactive) | -2.71
28 | CC(C)CN(C[C@H](O)[C@@H](Cc1ccccc1)NC(=O)O[C@@H]1CO[C@H]2OCC[C@H]21)S(=O)(=O)c1ccc(N)cc1 | 0.938 (inactive) | 0.791 | 7440 | 7930 | -0.364 (inactive) | 0.28
29 | O=S(=O)(NCCNCC=Cc1ccc(Br)cc1)c1cccc2cnccc12 | 0.834 (inactive) | 0.904 | 8100 | 9710 | -0.305 (inactive) | 0.0221
30 | CC(=O)Nc1nc2c(Oc3cc(-c4ccc(C(F)(F)F)cc4)ncn3)cccc2s1 | 0.981 (inactive) | 0.45 | 8510 | 8670 | -0.457 (inactive) | -0.29
31 | O=C(C=Cc1ccc(O)c(O)c1)OCCc1ccccc1 | 1.02 (inactive) | 0.387 | 7430 | 7300 | -0.587 (inactive) | -2.25
32 | CNCc1cc(-c2ccccc2F)n(S(=O)(=O)c2cccnc2)c1 | 0.924 (inactive) | 0.437 | 8460 | 9150 | -0.328 (inactive) | 0.241
33 | CCC1OC(=O)C(C)C(OC2C[C@@](C)(OC)C(O)C(C)O2)C(C)C(OC2OC(C)CC(N(C)C)C2O)[C@@](C)(O)CC(C)C(=O)C(C)C(O)[C@]1(C)O (stereo not given in full) | 0.879 (inactive) | 1.14 | 7750 | 8820 | -0.0604 (inactive) | 0.782
34 | COc1ccc2cc1Oc1ccc(cc1)C[C@@H]1c3c(cc4c(c3Oc3cc5c(cc3OC)CCN(C)[C@@H]5C2)OCO4)CCN1C | 0.966 (inactive) | 1.15 | 4290 | 4440 | -0.206 (inactive) | -0.161
35 | CCCCCCOC(=O)N=C(N)c1ccc(NCc2nc3cc(C(=O)N(CCC(=O)OCC)c4ccccn4)ccc3n2C)cc1 | 0.94 (inactive) | 0.85 | 8810 | 9380 | -0.278 (inactive) | 0.124
36 | Cc1ccc(-c2c(-c3nn(C)c4ncnc(N5CCC(N6CCCCC6)C5)c34)cnn2C)cc1 (stereo not given) | 0.989 (inactive) | 0.458 | 8040 | 8120 | -0.254 (inactive) | -0.0628
37 | CCOC(=O)C(CCc1ccccc1)NC1CSC(c2cccs2)CN(CC(=O)O)C1=O (stereo not given) | 1.05 (inactive) | 0.5 | 8260 | 7900 | -0.343 (inactive) | -0.0675
38 | CN1CCC(NC(=O)c2cc(-c3c(O)cc(O)cc3Oc3ccc([N+](=O)[O-])cc3)on2)CC1 | 1.08 (inactive) | 0.376 | 2520 | 2330 | 2.88 (active) | -1.28
39 | N#Cc1ccc2[nH]c(O)c(-c3ccc(CN4CCOCC4)cn3)c2c1 | 0.757 (inactive) | 0.717 | 2200 | 2900 | 1.12 (inactive) | -0.87
40 | CC(=O)[C@H]1CC[C@H]2[C@@H]3C=CC4=CC(=O)CC[C@@]4(C)[C@H]3CC[C@]12C | 0.894 (inactive) | 0.952 | 7680 | 8580 | -0.0223 (inactive) | -0.212
41 | COc1cc(C2c3cc4c(cc3C(OC3OC5COC(c6cccs6)OC5C(O)C3O)C3COC(=O)[C@H]23)OCO4)cc(OC)c1O (stereo not given in full) | 1.06 (inactive) | 0.936 | 1550 | 1460 | 0.486 (inactive) | 0.638
42 | COCC(NC(=O)c1cnc(C)s1)C(=O)NC(COC)C(=O)NC(Cc1ccccc1)C(=O)C1(C)CO1 (stereo not given) | 0.898 (inactive) | 1.09 | 714 | 796 | 0.992 (inactive) | -0.399
43 | Oc1cc(O)cc(C=Cc2ccc(O)c(O)c2)c1 | 0.901 (inactive) | 0.971 | 9720 | 10800 | -0.345 (inactive) | 0.783
44 | CC1(C)C(OC2OC(C(=O)O)C(O)C(O)C2OC2OC(C(=O)O)C(O)C(O)C2O)CC[C@@]2(C)[C@H]1CC[C@]1(C)[C@H]2C(=O)C=C2[C@H]3C[C@@](C)(C(=O)O)CC[C@]3(C)CC[C@]21C (stereo not given in full) | 0.916 (inactive) | 0.946 | 8230 | 8990 | -0.0747 (inactive) | -0.803
45 | COc1ccc(S(=O)(=O)N(C(C)=O)c2ccccc2C=Cc2cc[n+]([O-])cc2)cc1 | 1.18 (inactive) | 0.723 | 1240 | 1050 | 0.938 (inactive) | -0.247
